High-throughput results: PubChem BioAssay, National Center for Advancing Translational Sciences (NCATS)
Rows were chosen to be rich in hits. Some 1.3% of all compounds tested hit in one or more screens of this group.
CCT chaperon mod: High-Throughput Screening for Modulators of Cytosolic Chaperonin Activity | purified chaperonin ATPase assay, HTRF ADP detection, 30 min | activity change, % (test concentration not listed), hits read low | 360,000 tested, 0.3% active | AID 651819, 2012; in the data active = activity change below about -30%
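We incubate TRiC, 40 or 20 nM final, with library compounds at 76 uM and 10 uM ATP for 30 min at 37 °C. ADP formed is detected with Transcreener HTRF reagents after 30 min at room temperature.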
Six1-Eya2 blk: qHTS Assay for Inhibitors of the Six1/Eya2 Interaction; Homeobox protein SIX1 (Homo sapiens) + Protein phosphatase EYA2 (Homo sapiens), …; activity change, % (concentration not given with the values); AlphaScreen GST-Six1/His-Eya2 binding, biochemical; hits give low values; AID 651725, 2012; 360,000 tested, 0.56% active
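Six1/Eya2 binding was read as AlphaScreen signal after compounds were pinned into GST-Six1 plus His-tagged Eya2 (5X stock 250/500 nM) in pH 8.0 Tris/NaCl/TCEP buffer, beads added, then incubated 1 h, 37 C, dark.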
pAkt inh: HTS Assay for Inhibitors of Akt Phophorylation: Primary Screen | Neuro2A IGF-stimulated pAkt S473 HTRF, 20 min; hits give low values | 360,000 tested, 0.32% active | activity change, % for hits at 50 µM; in the data active = activity change below about -80%; inconclusive = mostly about -51% to -80%
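Single-point screen (50 µM final compound) in Neuro2A cells stimulated 20 min with 6 nM IGF at 37 deg C. After lysis, Ser473-phosphorylated Akt read by HTRF (ex 330 nm, em 615/665 nm) as the 665/615 ratio.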
CtBP-E1A blk: qHTS Assay for Inhibitors of the CtBP/E1A Interaction | AID 651724, 2012 | AlphaScreen GST-E1A/His-CtBP binding, 1536-well; hits give low values | activity change, % (no concentration beside the values) | 340,000 tested, 0.49% active
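In 5 uL wells, 23 nL compound meets equimolar GST-E1A and His-CtBP (5X stock 125 nM each) for 2 h, 37 °C. Beads (5X, 50 ug/mL) then 1 h, 37 °C, dark.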
* marks the source's active call; other numbers are inactive results; i = inactive; u = inconclusive; x = no result shown. Rule as the data show it, unless noted: active = activity change below about -65%; inconclusive = mostly about -30% to -63%; inactive = weaker than that. % is scaled to controls: 0 for no effect and ±100 for the full control effect.

SMILES	CCT chaperon mod	Six1-Eya2 blk	pAkt inh	CtBP-E1A blk
N#Cc1c(NC(=O)c2ccccc2Cl)n(Cc2ccccc2)c2nc3ccccc3nc12	-2	14	i	4
COc1cccc(/C=N/Nc2ccccc2C(=O)O)c1O	-3	-5	i	-10
CCN(CC)S(=O)(=O)c1ccc(OC)c(NC(=O)C(C)Oc2ccc3c(C)cc(=O)oc3c2)c1 (stereo not given)	-31*	-3	i	-4
COc1cc2[nH]c(=S)nc(NCCCOC(C)C)c2cc1OC	-3	-86*	i	-93*
Cc1ccccc1NC(=O)N1C2CCCC1CC(NC(=O)C1CC1)C2 (stereo not given)	0	5	i	0
Cc1ccc(/C=C/S(=O)(=O)NCC(=O)OCC(=O)Nc2ccc(C(=O)N(C)C)cc2)cc1	1	-9	i	-91*
COc1cc(NC(C)CCCNC(C)C)c2ncccc2c1OC (stereo not given)	-3	-5	i	-14
CCn1nnc(NC(=O)c2cccnc2)n1	1	-2	i	-3
CCOC(=O)c1c(N)sc(C(=O)N2CCOCC2)c1C	-4	2	x	0
CN(C)c1ccccc1-c1cc(NC=O)c2ncc(-c3cccc(C(F)(F)F)c3)n2c1	-5	u	i	-72*
CCOC(=O)N1CCN(C(=O)c2ccccc2NC(=O)COc2ccccc2)CC1	2	-6	i	5
O=S(=O)(NCC1CCN(c2ccc(S(=O)(=O)N3CCOCC3)cc2)CC1)c1ccccc1	-2	-18	i	-1
O=[N+]([O-])c1ccc2[nH]c(O)c(N=NC(=S)NCC3CCCO3)c2c1 (stereo not given)	2	-21	i	-15
O=C(N/N=C/c1cc(Br)cc(Br)c1O)c1cccc(S(=O)(=O)N2CCOCC2)c1	2	-70*	i	-94*
COc1ccc(N2C(=O)CC(Cc3ccccc3)C2=O)cc1 (stereo not given)	-1	0	-89%*	7
COc1ccc(OCc2cc(C(=O)N(C)C(C)c3ccon3)no2)c(Cl)c1 (stereo not given)	1	-4	i	2
CCc1ccc2[nH]c(=O)c(C3C(C#N)=C(N)Oc4c3ccc3cccnc43)cc2c1 (stereo not given)	0	u	i	-86*
Cc1ccc(C)c(S(=O)(=O)NCCN2CCOCC2)c1	-31*	4	i	8
Cc1cccnc1NC(=S)Nc1ncccc1C	-1	1	i	0
O=C(c1cn(-c2ccccc2)nc1-c1cccnc1)N1CCN(S(=O)(=O)c2cccc(F)c2)CC1	4	13	i	x
CN(Cc1ccccc1)C(=O)c1[nH]cnc1C(=O)Nc1nccs1	-1	-74*	i	u
O=C(NNc1ccc(Cl)cc1)c1c(F)cccc1Cl	-3	-5	i	-2
O=C(COC(=O)c1ccccc1Nc1ccccc1)c1ccccc1	-2	52	i	4
Cc1ccc(N(CC(=O)NC2CCCCCC2)S(=O)(=O)c2c(C)nn(C)c2C)cc1	-47*	0	i	1
CN(CC(=O)Nc1ccc(Cl)c(C(F)(F)F)c1)C(=O)c1ccc(S(=O)(=O)N2CCOCC2)cc1	-1	-8	i	-10
SMILES	CCT chaperon mod	Six1-Eya2 blk	pAkt inh	CtBP-E1A blk
O=[S@]1Oc2ccccc2-c2ccccc21	-71*	-23	i	2
OC[C@@H]1CN(C2CCCC2)C[C@H](n2cnc3c(NC4CC4)ncnc32)O1	-2	0	i	10
CC(CC(F)(F)F)N1CCC(n2nccc2NC(=O)CCCc2ccccc2)CC1 (stereo not given)	2	10	i	6
CC(C)COc1ccc(C(=O)OCC(=O)N(C)CC(=O)Nc2ccc(F)cc2)cc1	0	0	i	0
COc1ccc(-c2c(N)cnc(C(=O)O)c2C)c(OCc2ccccc2)c1OC	0	-82*	i	-8
CC(C)(C)c1ccc(OCC(O)CN2CCN(C(=O)c3ccccc3)CC2)cc1 (stereo not given)	-4	-1	i	x
O=c1c2cc(-c3ccccc3)sc2ncn1/N=C/c1ccco1	-4	-1	-106%*	2
COc1cccc(C(CCc2cc(OC)c(OC)c(OC)c2)NC(C)=O)c1 (stereo not given)	-74*	5	i	6
CC(C)Nc1ccc(Nc2ccnc3cc4ccccc4cc23)cc1	-1	-70*	i	-81*
O=c1[nH]c(=O)n(Cc2ccccc2)c2nc(-c3ccco3)cc(C(F)(F)F)c12	-6	2	-110%*	-1
Oc1c(C(Nc2cccc(C(F)(F)F)c2)c2cccnc2)ccc2cccnc12 (stereo not given)	1	-82*	i	-86*
O=C1C(Nc2ccccc2)=C/C(=N/S(=O)(=O)c2cccs2)c2ccccc21	1	-86*	i	u
CCC(NC(=O)c1ccc2nc(Cc3ccc(OC)cc3)oc2c1)c1ccncc1 (stereo not given)	-84*	-2	x	x
COC(=O)c1sc2cc(C(F)(F)F)cnc2c1-c1cccnc1	-2	-72*	i	-15
CCCn1cnc2c(oc3ccccc32)c1=O	-3	-7	i	5
Cc1cc(C(=O)N2CCCC(N3CCN(c4ccccc4C)CC3)C2)no1 (stereo not given)	1	4	i	-3
COCOCCn1cc(CN2CCS(=O)(=O)N(Cc3ccc(-c4cccc(CO)c4)cc3)C(CC(C)C)C2=O)nn1 (stereo not given)	1	6	i	1
O=C(N/N=C/c1ccccc1O)c1ccc2c(c1)OCO2	-2	u	i	-78*
O=C(Cn1cncn1)N/N=C/c1cc([N+](=O)[O-])ccc1O	-4	-91*	i	x
Nc1nnnn1/N=C/c1ccc(Br)cc1	-6	5	i	7
CC1(c2ccc3ccccc3c2)NC(=O)N(CC(=O)NCC(C)(C)N2CCOCC2)C1=O (stereo not given)	0	-4	i	5
Cn1c(=O)c(Nc2ccc(O)cc2)c2c3c(cccc31)C(=O)c1ccccc1-2	-3	-77*	i	-73*
Cn1c2ccccc2c2nnc(SCC(=O)Nc3cccc(C(=O)O)c3)nc21	0	-67*	i	u
O=C(Nc1c2c(nn1-c1ccc(F)cc1)CS(=O)C2)c1ccc(Br)o1 (stereo not given)	0	0	i	3
Cc1ccc(C(=O)Nc2nc(-c3ccccn3)cs2)cc1S(=O)(=O)N1CCOCC1	-2	-91*	i	-92*
Cn1nc(C(=O)Nc2ccc(-n3cnnn3)cc2)c2ccccc2c1=O	1	-15	i	0
O=C(NNS(=O)(=O)c1ccc(F)cc1)c1ccccc1	-4	12	i	-17
O=C(CSc1n[nH]c(-c2ccccn2)n1)Nc1cccc(Cl)c1	-1	-93*	i	-97*
CCOc1ccc(NC(=O)CN2CC(c3ccccc3)CC2=O)cc1 (stereo not given)	-1	8	i	5
CC(C)OC(=O)CSc1nnc(CNc2nc(-c3ccccc3)cs2)n1C	0	u	-103%*	u
